Laboratory results reported in PubChem BioAssay (NCATS).
Inconclusive results are not listed. Calls of active or inactive are those of the source. Unless noted, the call rests on the fitted dose curve; in most records, active means well fitted curve in the direction sought with a large enough effect; inconclusive means small, poorly fitted or top-dose-only effect, or another doubt; inactive means no such curve, though single readings can be large; an effect the other way counts as inactive or inconclusive.

biological target: Nuclear receptor ROR-gamma (Homo sapiens) (UniProt P51449); experiment: qHTS assay for small molecule antagonists of the retinoid-related orphan receptor gamma (ROR-gamma) signaling pathway (AID 651802); settings: ROR-gamma antagonist cell reporter assay; series mostly up to 92.2 µM; activity change, negative = inhibition: at the top concentration; further: nearly all actives have a fitted effect of over 60% in size;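 on activity change, negative = inhibition: CHO cells with doxycycline-induced ROR-gamma expression; luciferase reporter luminescence driven by ROR response element; on the % scale 0 is the no-effect control and ±100 the full control effect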
Method in brief: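 Luciferase read-out: ONE-Glo luminescence after 30 min at room temperature, following 16hr doxycycline induction at 37C, 5% CO2 of CHO cells with TET-inducible ROR and RORE-LUC reporter; decreased luminescence = reduced reporter activity.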
Potency means the concentration at half of the fitted maximal effect.

Chain of Nuclear receptor ROR-gamma (Homo sapiens) (P51449 whole entry, looked up): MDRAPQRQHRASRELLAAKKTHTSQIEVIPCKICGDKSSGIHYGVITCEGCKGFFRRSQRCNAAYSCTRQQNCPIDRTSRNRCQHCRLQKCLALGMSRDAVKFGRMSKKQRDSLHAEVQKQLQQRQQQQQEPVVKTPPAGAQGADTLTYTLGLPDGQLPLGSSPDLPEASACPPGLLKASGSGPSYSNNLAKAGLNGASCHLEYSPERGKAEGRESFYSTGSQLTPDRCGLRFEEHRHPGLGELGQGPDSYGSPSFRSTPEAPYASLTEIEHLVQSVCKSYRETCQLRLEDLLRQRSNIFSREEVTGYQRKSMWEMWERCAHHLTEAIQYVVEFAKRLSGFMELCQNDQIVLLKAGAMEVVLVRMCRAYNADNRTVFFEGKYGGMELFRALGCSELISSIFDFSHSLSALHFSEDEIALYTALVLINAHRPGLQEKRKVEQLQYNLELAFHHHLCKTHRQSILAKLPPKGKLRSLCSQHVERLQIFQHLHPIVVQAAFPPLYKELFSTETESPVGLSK

Row | SMILES | activity change, negative = inhibition | Potency
1 | O=C(O)C(Br)Br | 6.22% (inactive) | –
2 | Oc1c(Cl)c(Cl)cc(Cl)c1Cl | – | 21.1 µM (active)
3 | CN(C)c1ccc(N(C)C)cc1 | -94% (inactive) | –
4 | Brc1ccc(Oc2ccc(Br)cc2Br)c(Br)c1 | -19.8% (inactive) | –
5 | O=[N+]([O-])c1c(Cl)c(Cl)c(Cl)c(Cl)c1Cl | -22.7% (inactive) | –
6 | CN1CSC(=S)N(C)C1 | -21.2% (inactive) | –
7 | ClCC(Cl)Cl | -15% (inactive) | –
8 | CC(C)Br | -2.44% (inactive) | –
9 | O=[N+]([O-])c1ccc(O)c([N+](=O)[O-])c1 | – | 6.68 µM (active)
10 | CC(C)[N+](=O)[O-] | 38.3% (inactive) | –
11 | Cc1cc(-c2cc(C)c(N)c(C)c2)cc(C)c1N | -1.42% (inactive) | –
12 | Nc1cc(Cl)ccc1O | -14.1% (inactive) | –
13 | CCN(N=O)C(N)=O | -12.8% (inactive) | –
14 | N#CC(Cl)(Cl)Cl | -5.98% (inactive) | –
15 | CCCCC(CC)COC(=O)c1ccc(C(=O)OCC(CC)CCCC)c(C(=O)OCC(CC)CCCC)c1 (stereo not drawn) | 2.47% (inactive) | –
16 | O=C(O)C(Br)CBr (stereo not drawn) | 17% (inactive) | –
17 | Nc1c(Br)cc([N+](=O)[O-])cc1[N+](=O)[O-] | -16.5% (inactive) | –

Row | SMILES | activity change, negative = inhibition | Potency
18 | O=[N+]([O-])c1ccccc1CCl | – | 42.2 µM (active)
19 | Cc1cc(C)cc(OP(=O)(Oc2cc(C)cc(C)c2)Oc2cc(C)cc(C)c2)c1 | – | 26.6 µM (active)
20 | N#CC(Br)Br | 17.9% (inactive) | –
21 | O=C(O)C(Cl)Br (stereo not drawn) | 23.5% (inactive) | –
22 | COP(=S)(OC)SCn1nnc2ccccc2c1=O | 33% (inactive) | –
23 | Nc1ccc([N+](=O)[O-])cc1N | – | 42.2 µM (active)
24 | Cc1cc(N=Nc2ccccc2C)ccc1N | -66.3% (inactive) | –
25 | OCCCCO | -11.6% (inactive) | –
26 | O=[N+]([O-])c1cc(Cl)c(Cl)c(Cl)c1 | 9.83% (inactive) | –
27 | CC(C)(COCC1CO1)COCC1CO1 (stereo not drawn) | 13.7% (inactive) | –
28 | Cc1ccc2c(c1N)C(=O)c1ccccc1C2=O | 111% (inactive) | –
29 | COc1ccccc1N | 2.68% (inactive) | –
30 | CC(C)(C)OOC(=O)c1ccccc1 | -7.8% (inactive) | –
31 | c1ccc(N=NNc2ccccc2)cc1 | 26% (inactive) | –
32 | COC(C)(C)C | -3.9% (inactive) | –
33 | C(CCOCC1CO1)COCC1CO1 (stereo not drawn) | -10.8% (inactive) | –
34 | O=[N+]([O-])/C=C/c1ccccc1 | -9.21% (inactive) | –

tested on: not listed separately; experiment: qHTS assay for small molecule agonists of the antioxidant response element (ARE) signaling pathway measured by Nrf2-dependant transcriptional activity (AID 720636; active means well fitted curve in the direction sought with a large enough effect in the repeat runs; an effect the other way counts as inactive or inconclusive;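 on activation: HepG2 cells with an ARE-driven luciferase reporter; % of control where 0% means no effect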); settings: ARE-luc HepG2, Nrf2 luciferase reporter, 16 h; series mostly up to 92.4 µM; activation: at the top concentration
Method in brief: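 HepG2 ARE-luc reporter line, 1% dialyzed FBS; 6 hr attachment at 37 C, compound pinned in, 16 hr at 37 C/5% CO2; ONE-Glo, 30 min RT, luminescence read.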

Row | SMILES | Potency | activation
35 | Cc1ccc(OP(=O)(Oc2ccc(C)cc2)Oc2ccc(C)cc2)cc1 | inactive | –
36 | Oc1c(Cl)c(Cl)cc(Cl)c1Cl | – | -1.51% (inactive)
37 | Nc1ccc(Cc2ccc(N)c(Cl)c2)cc1Cl | – | 0.376% (inactive)
38 | Brc1ccc(Oc2ccc(Br)cc2Br)c(Br)c1 | – | 2.1% (inactive)
39 | ClCC(Cl)Cl | – | -1.47% (inactive)
40 | C=CC(=O)OCCO | – | 0.0093% (inactive)
41 | CC(C)Br | – | -0.101% (inactive)
42 | O=[N+]([O-])c1ccc(O)c([N+](=O)[O-])c1 | – | 0.101% (inactive)
43 | CC(C)[N+](=O)[O-] | – | -1.31% (inactive)
44 | CCCC[N+](=O)[O-] | – | -0.808% (inactive)
45 | Nc1cc(Cl)ccc1O | 21.1 µM (active) | –
46 | CCN(N=O)C(N)=O | – | -0.372% (inactive)
47 | N#CC(Cl)(Cl)Cl | – | -0.616% (inactive)
48 | O=C(O)C(Br)CBr (stereo not drawn) | – | -0.226% (inactive)
49 | O=[N+]([O-])c1ccccc1CCl | – | 0.333% (inactive)
50 | N#CC(Br)Br | – | 3.73% (inactive)
51 | O=C(O)C(Cl)Br (stereo not drawn) | – | -0.428% (inactive)
52 | COP(=S)(OC)SCn1nnc2ccccc2c1=O | inactive | –
53 | O=C(O)c1cccc(Cl)c1 | – | -0.775% (inactive)
54 | OCCCCO | – | -0.532% (inactive)
55 | O=[N+]([O-])c1cc(Cl)c(Cl)c(Cl)c1 | – | -0.632% (inactive)
56 | CC(C)(COCC1CO1)COCC1CO1 (stereo not drawn) | – | -0.242% (inactive)
57 | CC(C)(C)OOC(=O)c1ccccc1 | inactive | –
58 | COC(C)(C)C | – | -0.93% (inactive)
